Hit rate of the full screen: of about 65,000 compounds, about 2,100 (3.2%) showed an effect of 50% or more. The median lay at about -52%. The sample holds strong results, similar compounds and a random draw of the others, so the mix is not that of the screen.
system: Plasmodium falciparum; assay: Screen against P. falciparum Asexual Blood Stage (ABS), at 5uM; format: functional, Dd2; settings: tested at 5 uM

First: COc1cc(N2CC[C@@H]3OCCN(C)[C@H]3CC2)ncn1
Second: c1cnc(N2CC[C@@H]3CN(Cc4ccncc4)CCO[C@@H]3C2)nc1
The INHIBITION of the first is higher: -67.4% for the first, -103% for the second.

Going from `Cc1cccc(OCC(=O)N2CCN(C3CCOC3=O)CC2)c1C` (stereo unspecified) to `CC(=O)N1CCN([C@@H]2CN(C(=O)Cc3ccccc3C)C[C@H]2O)CC1`, the INHIBITION falls from -13.7% to -146%.

Going from `CC1COC2(CCN(C(=O)c3ncoc3C(C)C)CC2)O1` (stereo unspecified) to `O=C(NCCOc1cccc(Cl)c1Cl)N1CCC2(CC1)OCCO2`, the INHIBITION rises from -69.9% to -68.2%.

Compared with `Nc1nc(N)c2c(n1)OC1(CCN(Cc3nccs3)C1)C2` (stereo unspecified), `Cc1noc(C)c1CN1CCCC2(C1)CN(c1nccs1)CCO2` (stereo unspecified) is higher in INHIBITION: -96% for the first, 18.6% for the second.

Compared with `CN1CCN(c2ncccn2)CC12CCC(=O)N(CC1CC1)CC2` (stereo unspecified), `c1cnc(N2CCC3(CC2)CN(CC2CC2)c2ccccc23)nc1` is higher in INHIBITION: -74.4% for the first, 86.3% for the second.

Going from `CCN1CCC2(CC1)CN(CCO)c1ccccc12` to `CCCN1CCC2(Cc3ccccc3NC2=O)C1` (stereo unspecified), the INHIBITION rises from -30.2% to -3.59%.

First: Fc1ccc2[nH]c3c(c2c1)CCN1C(c2ccncc2)N2CCC31CC2 (stereo unspecified)
Second: Fc1ccc2[nH]c3c(c2c1)CCN1C(c2ccccn2)N2CCC31CC2 (stereo unspecified)
The INHIBITION of the first is higher: 89.6% for the first, 81.2% for the second.

First: c1cnc(N2CCN3C[C@H](Oc4cncnc4)C[C@H]3C2)nc1
Second: O=C(Cc1cccc(F)c1)N1CCN2C[C@H](Oc3cncnc3)C[C@H]2C1
The INHIBITION of the first is lower: -102% for the first, -93.1% for the second.

Compared with `CNc1nc(C(=O)N2C[C@@H]3CCN(C)[C@@H]3C2)cs1`, `CC(C)N1CCO[C@H]2CN(C(=O)c3ccncc3)C[C@H]21` is higher in INHIBITION: -94.9% for the first, -69.9% for the second.

Compared with `CCOCCN1C[C@H](C(=O)Nc2cccnc2)[C@@H]2CCO[C@@H]2C1`, `CN(C)CCN1CCO[C@H]2CN(Cc3ccccn3)C[C@H]21` is higher in INHIBITION: -9.46% for the first, 11.1% for the second.

Going from `CCOCCCn1c(NC(=O)c2cc(C)on2)nc2ccccc21` to `CN(CCc1ccccc1)Cc1nc2c(cnn2C)c(=O)[nH]1`, the INHIBITION falls from 71.5% to -38.8%.

Compared with `Oc1cccc(CN2C[C@@H]3CC[C@H]2CN(Cc2ccncc2)C3)c1`, `c1ccc(N2CC[C@@H]3CN(Cc4ccncc4)CCO[C@@H]3C2)cc1` is lower in INHIBITION: -31.9% for the first, -57.3% for the second.

First: O=C(CC1[C@H]2CN(Cc3ccncc3)C[C@@H]12)N1CCCC1 (stereo partly specified)
Second: O=C(N1CCOCC1)[C@@]12CCO[C@@H]1CCN(Cc1ccncc1)C2
The INHIBITION of the first is lower: -109% for the first, -39.7% for the second.

Compared with `NCC1[C@H]2CN(Cc3cccc(Cl)c3)C[C@@H]12` (stereo partly specified), `NCC1[C@H]2CN(Cc3ccccc3F)C[C@@H]12` (stereo partly specified) is lower in INHIBITION: 83.8% for the first, 68.2% for the second.

Compared with `c1ccc(CCN2C[C@@H]3OCCN(c4ncccn4)[C@@H]3C2)cc1`, `c1ccc(CN2CC[C@H]3CO[C@H](CNc4ncccn4)[C@H]3C2)cc1` is higher in INHIBITION: -64.6% for the first, -6.23% for the second.

Compared with `Cc1ccc([C@]2(O)CC[C@H]3CN(Cc4ccccc4F)C[C@H]32)nc1`, `O[C@@]1(c2ccccn2)CC[C@H]2CN(Cc3cccc(Cl)c3Cl)C[C@H]21` is higher in INHIBITION: 20.6% for the first, 39.6% for the second.

Compared with `NCC1[C@H]2CN(CCc3ccccc3)C[C@@H]12` (stereo partly specified), `NCCn1nc(C2CCN(Cc3ccccc3)C2)c2nccnc21` (stereo unspecified) is lower in INHIBITION: 86.8% for the first, 80.4% for the second.

Going from `O=C1CO[C@@H]2CN(Cc3nccs3)C[C@H]2N1Cc1ccncc1` to `Cc1ccc(CN2C[C@@H]3[C@@H](C2)OCC(=O)N3Cc2ccncc2)s1`, the INHIBITION rises from -59.6% to 3.28%.

First: CN(C)[C@@H]1CN(C(=O)Cc2ccc(F)cc2)[C@@H]2CCCO[C@H]12
Second: CN(C)[C@@H]1CN(C(=O)COc2cccc(F)c2)C[C@H]1O
The INHIBITION of the first is lower: -29.9% for the first, -21.2% for the second.

First: CN(CCc1ccc(F)cc1)Cc1nc2c(cnn2C)c(=O)[nH]1
Second: CC(C)N(Cc1ccccn1)Cc1nc2c(cnn2C)c(=O)[nH]1
The INHIBITION of the first is lower: -97.7% for the first, 74.2% for the second.

First: CN(C)CCn1nc(C2CCN(Cc3ccccc3)C2)c2cccnc21 (stereo unspecified)
Second: NCCn1nc(C2CCN(Cc3ccccc3Cl)C2)c2nccnc21 (stereo unspecified)
The INHIBITION of the first is lower: 71.9% for the first, 80.1% for the second.

Compared with `COc1cccc([C@@H]2CCN(Cc3[nH]nc(C)c3Cl)C[C@H]2O)c1`, `COc1cccc(CN2CCC(c3nn(CCN)c4nccnc34)C2)c1` (stereo unspecified) is higher in INHIBITION: -12.4% for the first, 89.1% for the second.

Going from `COC[C@@H]1CCC[C@]12CN(Cc1cccc(C)n1)CCO2` to `Cc1cccc(CN2CC[C@H]3[C@@H]2CC(=O)N3CC2CC2)n1`, the INHIBITION falls from -26.8% to -122%.

First: CCS(=O)(=O)NC[C@]12COC[C@H]1CN(Cc1ccccn1)C2
Second: CS(=O)(=O)N1CCOCC2(CN(Cc3ccccn3)CCO2)C1 (stereo unspecified)
The INHIBITION of the first is higher: -30.3% for the first, -46.3% for the second.

Going from `Cc1nocc1C(=O)N1CCOC2(COCCN(CC3CC3)C2)C1` (stereo unspecified) to `CC(=O)N1CCC2(CN(CC3CCCC3)C2)C1`, the INHIBITION rises from -103% to -99.3%.

Going from `COc1ccc(CC(=O)N2CCN(Cc3ccco3)C[C@H]2C)cc1OC` to `Cc1ccc(F)cc1CC(=O)N(CCN1CCOCC1)Cc1ccco1`, the INHIBITION rises from -28.9% to -12.9%.

First: CN(C)C(=O)CN1CCO[C@H]2CN(c3ccccn3)C[C@H]21
Second: Cc1ccc(N2CCO[C@H]3CN(Cc4ccncc4)C[C@H]32)nn1
The INHIBITION of the first is higher: -57.3% for the first, -111% for the second.

First: COc1ncccc1CN1C[C@H]2CCN(c3ncccn3)C[C@H]2C1
Second: COCCN1CC[C@@H]2CN(Cc3cccnc3OC)C[C@@H]2C1
The INHIBITION of the first is higher: -39% for the first, -68% for the second.

Going from `COc1ccccc1CN1CCC(c2nn(CCN)c3nccnc23)C1` (stereo unspecified) to `COc1ccccc1C1CNC(=O)c2nc(-c3ncc[nH]3)[nH]c2C1` (stereo unspecified), the INHIBITION rises from 75.5% to 89.1%.

First: c1cncc(CO[C@H]2CN(Cc3ccco3)[C@@H]3COC[C@H]23)c1
Second: CC(C)(C)c1nc(CN(Cc2cccnc2)C2CN3CCC2CC3)no1 (stereo unspecified)
The INHIBITION of the first is higher: -14.4% for the first, -29.7% for the second.

Compared with `Cc1cc(C)n(C2CN(CC(O)c3cc(F)ccc3F)C2)n1` (stereo unspecified), `COc1cc(F)ccc1C(C(=O)O)N(C)CCN1CCCC1` (stereo unspecified) is lower in INHIBITION: 84.7% for the first, 72.3% for the second.

First: CCC(CO)N(Cc1cccc(O)c1)Cc1ccccc1C (stereo unspecified)
Second: COc1ccc(CCN)cc1-c1ccc(O)cc1
The INHIBITION of the first is lower: 75.2% for the first, 85.6% for the second.

Compared with `CCC1CN(CC(=O)NCCN2CCCCCC2)c2ccccc2S1` (stereo unspecified), `CCC1CN(CC(=O)NCCN2CCCCC2)c2ccccc2S1` (stereo unspecified) is lower in INHIBITION: 73.8% for the first, 72.3% for the second.

Going from `CCC1CN(CC(=O)NCCN(CC)CC)c2ccccc2S1` (stereo unspecified) to `CN(CC1Cc2ccccc2CN1C)C(=O)Cc1cccs1` (stereo unspecified), the INHIBITION falls from 76.7% to -12.1%.

Going from `Cc1ccc(CNCCC(O)(c2nccn2C)C(F)(F)F)o1` (stereo unspecified) to `Cn1ccnc1C(O)(CCNCc1ccc(Cl)o1)C(F)(F)F` (stereo unspecified), the INHIBITION falls from 73.2% to 71.1%.

First: Cc1csc(CN2CCC[C@]3(C[C@@H](Oc4ccccn4)CO3)C2)n1
Second: Cc1nnc(N2CCCC3(CN(Cc4cccnc4)CCO3)C2)o1 (stereo unspecified)
The INHIBITION of the first is lower: -213% for the first, -77.8% for the second.

Compared with `CCc1cnc(N)nc1NCCCn1cc(Cl)cn1`, `Cc1cc(C(F)(F)F)cc(=O)n1CCn1cc(Cl)cn1` is lower in INHIBITION: 84.5% for the first, 18.5% for the second.

First: CCN(CC)C(CNC(=O)c1c(C)noc1C(C)C)c1ccsc1 (stereo unspecified)
Second: CCC(CNC(=O)CNC(C)=O)Oc1cccc(F)c1 (stereo unspecified)
The INHIBITION of the first is lower: 78.7% for the first, 85% for the second.

Compared with `CC(C)N1CCN(C(=O)Cc2csc(-c3ccco3)n2)CC1`, `CC(=O)c1cc(CC(=O)N2CCN(CCOc3ccccc3)CC2)cs1` is higher in INHIBITION: -22.2% for the first, 7.62% for the second.

First: COc1cc(F)ccc1C(C(=O)O)N(C)CCN1CCOCC1 (stereo unspecified)
Second: CC(C)(O)c1cn(C[C@H]2C[C@@H]3CCN2C[C@@H]3C(=O)N2CCOCC2)nn1
The INHIBITION of the first is higher: 80.7% for the first, -62.4% for the second.

Compared with `CCS(=O)(=O)N1CCN(CC2CC2)c2ncccc2C1`, `Cc1ccc(CN2C[C@@H]3CCN(Cc4ccncc4)C(=O)[C@H]3C2)s1` is higher in INHIBITION: -94.6% for the first, -13.4% for the second.

Compared with `COC(=O)c1ccc(C2SCC(=O)Nc3ccsc32)cc1` (stereo unspecified), `COc1ccccc1C1SCC(=O)Nc2n[nH]cc21` (stereo unspecified) is lower in INHIBITION: -80.9% for the first, -117% for the second.

Going from `COc1ccc(CCN)cc1-c1ccc(C(N)=O)cc1` to `CCOc1ccc(-c2cc(CCN)ccc2OC)cc1`, the INHIBITION falls from 10.7% to -58%.

Compared with `C[C@H](N)Cn1nc(-c2cccs2)oc1=O`, `Cc1ccc2c(c1)CN(C(=O)c1cccs1)C(CN(C)C)CO2` (stereo unspecified) is higher in INHIBITION: -106% for the first, 77.3% for the second.

Compared with `CNCC[C@H]1CC(C)(C)Oc2ccc(OC)cc21`, `CNCC[C@H]1CC(C)(C)Oc2ccc(OCC3CC3)cc21` is higher in INHIBITION: 73.8% for the first, 76.1% for the second.

Going from `CN(C)c1nc2c(c(NCc3cc(O)ncn3)n1)CCCC2` to `Cc1ccc2nc(CN(C)Cc3n[nH]c4c3CCCCC4)[nH]c2c1C`, the INHIBITION falls from 89.4% to 85.8%.

Going from `COc1cccc(CC(C)NC(=O)NCCNC(C)=O)c1` (stereo unspecified) to `Cc1ccccc1-n1cc(C2=CCN(CCn3cc[nH]c3=O)CC2)cn1`, the INHIBITION falls from -47.5% to -111%.

First: c1ccc(-c2nnc(CNC3CCCN(c4cccnn4)C3)o2)cc1 (stereo unspecified)
Second: CC(C)(C)c1nc(CNC2CCCN(c3cccnn3)C2)no1 (stereo unspecified)
The INHIBITION of the first is lower: 75.8% for the first, 83% for the second.

Going from `CCCN1CCN(C(=O)c2cncnc2C)[C@H]2CS(=O)(=O)C[C@H]21` to `CC(Cn1cncn1)NCc1n[nH]c2c1CCCCC2` (stereo unspecified), the INHIBITION rises from -87.7% to -49.3%.

First: Cc1ccc(CN2Cc3nnn(C)c3C(COCCN(C)C)C2)s1 (stereo unspecified)
Second: Cc1ccc2[nH]c(CN(C)Cc3n[nH]c4c3CCC4)nc2c1
The INHIBITION of the first is lower: 73.9% for the first, 82.3% for the second.

`NC1(c2nc(C(F)(F)F)cc(=O)[nH]2)CCCCC1` gave an INHIBITION of 4.74%.
